A number with no mark means an inactive call.

We go through 2 compounds from the supplement of paper PMC11732987, “Enantioselective OTUD7B fragment discovery through chemoproteomics screening and high-throughput optimisation” (Communications Chemistry, 2025).

In assay [1] the target is T1, ALG13 (UniProt Q9NP73).
T1 sequence (whole entry): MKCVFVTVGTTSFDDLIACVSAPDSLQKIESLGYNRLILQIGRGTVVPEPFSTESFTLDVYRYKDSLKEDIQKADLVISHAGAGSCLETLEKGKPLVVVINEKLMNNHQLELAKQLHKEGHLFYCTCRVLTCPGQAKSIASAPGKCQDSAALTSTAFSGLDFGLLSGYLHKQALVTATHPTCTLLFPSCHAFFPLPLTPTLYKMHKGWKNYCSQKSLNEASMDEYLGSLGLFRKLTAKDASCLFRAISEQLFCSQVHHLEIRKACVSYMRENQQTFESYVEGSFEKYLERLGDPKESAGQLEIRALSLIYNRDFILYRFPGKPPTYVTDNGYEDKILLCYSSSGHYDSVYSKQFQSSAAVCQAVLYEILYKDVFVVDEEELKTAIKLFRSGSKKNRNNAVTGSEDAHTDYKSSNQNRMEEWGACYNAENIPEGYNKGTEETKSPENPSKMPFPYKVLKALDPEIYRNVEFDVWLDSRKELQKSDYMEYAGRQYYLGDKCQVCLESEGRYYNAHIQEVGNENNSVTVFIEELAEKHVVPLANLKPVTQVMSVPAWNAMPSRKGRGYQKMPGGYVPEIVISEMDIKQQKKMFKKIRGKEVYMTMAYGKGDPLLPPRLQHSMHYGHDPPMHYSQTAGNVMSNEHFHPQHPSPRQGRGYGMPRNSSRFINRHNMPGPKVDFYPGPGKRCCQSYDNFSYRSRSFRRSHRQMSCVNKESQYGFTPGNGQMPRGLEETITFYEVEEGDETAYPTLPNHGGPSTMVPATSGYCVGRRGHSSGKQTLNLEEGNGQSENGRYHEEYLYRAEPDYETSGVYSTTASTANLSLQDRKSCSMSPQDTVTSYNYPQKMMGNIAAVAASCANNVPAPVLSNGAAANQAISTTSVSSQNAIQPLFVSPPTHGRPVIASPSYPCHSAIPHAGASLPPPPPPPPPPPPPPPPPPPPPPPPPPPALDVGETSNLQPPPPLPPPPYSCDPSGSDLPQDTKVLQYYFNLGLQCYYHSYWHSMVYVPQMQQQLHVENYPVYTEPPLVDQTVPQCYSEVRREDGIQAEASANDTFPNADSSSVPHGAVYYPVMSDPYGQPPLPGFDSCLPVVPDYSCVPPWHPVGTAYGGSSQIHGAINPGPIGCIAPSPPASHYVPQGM
Briefly: log2 ratio of Biotin-Ahx-Ub-VS probe labelling (fragment/DMSO); higher = less target engagement (more negative = stronger competition), active = hit call of the paper (q ≤ 0.05, log2 ratio ≤ -1). To be noted: compound concentration: 200 uM; treatment time: 3 h. Summed up:
(§1)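 Average log2 ratios of fragment over vehicle were obtained by unpaired t-test from global-median-normalised Spectronaut label-free quantities. Proteins with ≥2 unique peptides were included. HEK293T lysate (495 µg per sample) was treated in triplicate with fragment at 200 µM or vehicle for 3 h, then with Biotin-Ahx-Ub-VS at 0.5 µM final for 1 h, and labelled DUBs were NeutrAvidin-enriched and run by diaPASEF LC-MS/MS.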

The target in assay [2] is ATXN3 (UniProt P54252). The assay is described as above. The settings on record: compound concentration: 200 uM; treatment time: 3 h. Summed up:
as §1

The target in assay [3] is T2, BAP1 (UniProt Q92560).
T2 sequence (whole entry): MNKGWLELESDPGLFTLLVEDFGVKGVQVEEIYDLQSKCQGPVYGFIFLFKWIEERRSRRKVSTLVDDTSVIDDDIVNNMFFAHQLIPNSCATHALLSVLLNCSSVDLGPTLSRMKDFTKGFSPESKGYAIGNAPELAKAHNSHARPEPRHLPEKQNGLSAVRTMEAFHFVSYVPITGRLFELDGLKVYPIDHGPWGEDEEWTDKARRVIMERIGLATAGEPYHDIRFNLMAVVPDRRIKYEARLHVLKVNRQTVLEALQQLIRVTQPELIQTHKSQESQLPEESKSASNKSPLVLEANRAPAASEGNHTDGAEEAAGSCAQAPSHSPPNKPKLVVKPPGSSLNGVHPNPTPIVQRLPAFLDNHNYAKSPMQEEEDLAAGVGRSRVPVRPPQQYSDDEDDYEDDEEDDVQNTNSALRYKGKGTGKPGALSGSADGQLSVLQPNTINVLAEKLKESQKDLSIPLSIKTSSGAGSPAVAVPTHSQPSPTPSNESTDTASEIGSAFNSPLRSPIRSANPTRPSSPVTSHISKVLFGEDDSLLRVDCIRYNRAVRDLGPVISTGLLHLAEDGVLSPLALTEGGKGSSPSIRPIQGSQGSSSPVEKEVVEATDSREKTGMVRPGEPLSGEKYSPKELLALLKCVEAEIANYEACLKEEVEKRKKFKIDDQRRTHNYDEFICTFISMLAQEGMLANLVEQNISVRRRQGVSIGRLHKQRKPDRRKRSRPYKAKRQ
Described as above. The settings on record: compound concentration: 200 uM; treatment time: 3 h. In short, it runs like this:
as §1

For assay [4], the target named is EIF3F (UniProt O00303). The assay is described as above. To be noted: compound concentration: 200 uM; treatment time: 3 h. Summed up:
as §1

Assay [5] concerns the target EIF3H (UniProt O15372). Described as above. To be noted: compound concentration: 200 uM; treatment time: 3 h. In short, it runs like this: as §1
Assay [6] concerns the target T3, FAM105A (UniProt Q9NUU6).
T3 sequence (whole entry): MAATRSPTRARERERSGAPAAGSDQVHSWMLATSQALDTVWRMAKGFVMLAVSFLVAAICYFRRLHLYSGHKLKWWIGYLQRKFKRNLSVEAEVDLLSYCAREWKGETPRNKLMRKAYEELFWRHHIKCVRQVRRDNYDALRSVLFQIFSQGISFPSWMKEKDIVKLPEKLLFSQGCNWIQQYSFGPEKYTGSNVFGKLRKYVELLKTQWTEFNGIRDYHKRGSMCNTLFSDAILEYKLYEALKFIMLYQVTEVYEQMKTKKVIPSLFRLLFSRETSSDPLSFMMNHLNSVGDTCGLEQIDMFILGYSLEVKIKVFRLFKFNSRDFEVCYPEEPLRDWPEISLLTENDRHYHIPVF
The assay is described as above. To be noted: compound concentration: 200 uM; treatment time: 3 h. Summed up: as §1

Assay [7] addresses OTUB1 (UniProt Q96FW1). The description is as above. The settings on record: compound concentration: 200 uM; treatment time: 3 h. In short, it runs like this:
as §1

Assay [8] concerns the target T4, OTUD4 (UniProt Q01804).
T4 sequence (whole entry): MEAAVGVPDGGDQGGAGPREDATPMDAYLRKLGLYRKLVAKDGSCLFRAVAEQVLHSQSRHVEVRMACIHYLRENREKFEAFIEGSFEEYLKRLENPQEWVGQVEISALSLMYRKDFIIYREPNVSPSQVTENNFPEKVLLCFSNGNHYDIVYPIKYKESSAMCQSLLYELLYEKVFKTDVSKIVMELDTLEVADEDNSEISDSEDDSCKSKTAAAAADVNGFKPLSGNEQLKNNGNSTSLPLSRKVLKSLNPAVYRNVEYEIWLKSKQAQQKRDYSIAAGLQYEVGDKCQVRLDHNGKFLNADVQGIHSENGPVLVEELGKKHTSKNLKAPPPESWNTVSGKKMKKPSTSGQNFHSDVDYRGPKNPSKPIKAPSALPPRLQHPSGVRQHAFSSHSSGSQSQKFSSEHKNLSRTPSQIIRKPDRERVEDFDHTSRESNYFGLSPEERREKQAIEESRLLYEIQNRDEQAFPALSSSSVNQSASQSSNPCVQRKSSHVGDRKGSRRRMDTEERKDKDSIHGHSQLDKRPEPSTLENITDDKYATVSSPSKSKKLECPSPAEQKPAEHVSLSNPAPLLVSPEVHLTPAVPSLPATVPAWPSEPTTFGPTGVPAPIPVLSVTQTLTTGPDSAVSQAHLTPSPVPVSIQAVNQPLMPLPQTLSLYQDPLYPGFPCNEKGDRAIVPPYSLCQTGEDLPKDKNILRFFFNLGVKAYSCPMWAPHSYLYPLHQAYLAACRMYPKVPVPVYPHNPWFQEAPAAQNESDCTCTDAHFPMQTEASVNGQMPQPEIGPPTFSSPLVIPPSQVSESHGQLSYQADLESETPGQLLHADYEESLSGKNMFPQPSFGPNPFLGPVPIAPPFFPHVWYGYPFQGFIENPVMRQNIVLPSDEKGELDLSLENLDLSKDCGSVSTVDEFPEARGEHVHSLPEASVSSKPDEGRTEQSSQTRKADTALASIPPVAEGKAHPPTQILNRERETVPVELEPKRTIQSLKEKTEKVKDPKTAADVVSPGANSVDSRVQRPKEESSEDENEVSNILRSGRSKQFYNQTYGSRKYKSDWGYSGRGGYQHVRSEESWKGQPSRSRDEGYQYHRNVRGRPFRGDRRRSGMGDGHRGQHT
The description is as above. To be noted: compound concentration: 200 uM; treatment time: 3 h. In short, it runs like this:
as §1

Assay [9] deals with T5, OTUD5 (UniProt Q96G74).
T5 sequence (whole entry): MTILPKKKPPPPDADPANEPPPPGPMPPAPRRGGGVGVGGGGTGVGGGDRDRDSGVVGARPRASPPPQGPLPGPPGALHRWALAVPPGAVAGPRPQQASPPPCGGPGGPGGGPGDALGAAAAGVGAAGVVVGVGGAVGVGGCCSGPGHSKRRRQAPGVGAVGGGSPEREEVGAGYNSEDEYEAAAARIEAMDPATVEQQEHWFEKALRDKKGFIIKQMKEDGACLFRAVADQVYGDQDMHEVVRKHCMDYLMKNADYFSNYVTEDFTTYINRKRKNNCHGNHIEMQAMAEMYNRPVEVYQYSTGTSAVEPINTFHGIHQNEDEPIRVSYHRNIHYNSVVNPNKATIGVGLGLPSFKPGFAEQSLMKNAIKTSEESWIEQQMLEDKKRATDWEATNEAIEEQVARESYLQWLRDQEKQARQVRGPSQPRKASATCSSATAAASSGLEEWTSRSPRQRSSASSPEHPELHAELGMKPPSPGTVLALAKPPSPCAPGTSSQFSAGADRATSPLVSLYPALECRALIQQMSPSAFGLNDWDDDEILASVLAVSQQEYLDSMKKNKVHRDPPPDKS
The description is as above. To be noted: compound concentration: 200 uM; treatment time: 3 h. In short, it runs like this:
as §1

For assay [10], the target named is T6, USP38 (UniProt Q8NB14).
T6 sequence (whole entry): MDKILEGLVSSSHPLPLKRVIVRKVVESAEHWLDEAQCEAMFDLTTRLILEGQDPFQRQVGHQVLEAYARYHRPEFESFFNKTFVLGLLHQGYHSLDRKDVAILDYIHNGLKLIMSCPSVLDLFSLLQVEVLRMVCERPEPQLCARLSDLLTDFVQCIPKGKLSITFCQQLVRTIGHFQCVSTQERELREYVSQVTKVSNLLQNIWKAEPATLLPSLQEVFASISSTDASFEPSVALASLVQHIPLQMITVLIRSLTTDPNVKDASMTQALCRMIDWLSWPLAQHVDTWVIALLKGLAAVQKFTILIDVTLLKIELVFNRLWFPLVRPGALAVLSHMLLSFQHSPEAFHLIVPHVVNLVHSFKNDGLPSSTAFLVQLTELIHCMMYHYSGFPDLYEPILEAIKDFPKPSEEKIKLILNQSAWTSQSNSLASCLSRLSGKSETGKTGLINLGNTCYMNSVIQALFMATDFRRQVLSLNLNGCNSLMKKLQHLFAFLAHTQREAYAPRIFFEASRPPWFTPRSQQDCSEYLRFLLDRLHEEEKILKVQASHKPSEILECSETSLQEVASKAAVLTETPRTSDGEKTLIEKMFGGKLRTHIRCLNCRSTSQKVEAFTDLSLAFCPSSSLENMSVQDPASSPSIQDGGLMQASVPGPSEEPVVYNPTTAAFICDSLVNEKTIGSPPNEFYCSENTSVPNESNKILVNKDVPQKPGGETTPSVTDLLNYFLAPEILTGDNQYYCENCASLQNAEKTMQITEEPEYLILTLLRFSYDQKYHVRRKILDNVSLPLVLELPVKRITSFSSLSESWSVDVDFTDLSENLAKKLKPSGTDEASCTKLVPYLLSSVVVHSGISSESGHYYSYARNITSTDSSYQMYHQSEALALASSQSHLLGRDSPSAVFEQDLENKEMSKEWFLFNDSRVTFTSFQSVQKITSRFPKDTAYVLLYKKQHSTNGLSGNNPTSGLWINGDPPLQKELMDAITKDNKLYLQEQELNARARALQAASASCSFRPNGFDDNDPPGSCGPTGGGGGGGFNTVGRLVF
Briefly: log2 ratio of Biotin-Ahx-Ub-VS probe labelling (compound/DMSO); higher = less target engagement, active = hit call of the paper (q ≤ 0.05, log2 ratio ≤ -1). To be noted: treatment time: 3 h. Summed up:
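Values are average ratios of compound to vehicle from an unpaired t-test, limited to proteins with at least two unique peptides. HEK293T lysate (495 µg per sample, in Tris/CHAPS/IGEPAL buffer with protease inhibitors) was exposed in triplicate to a concentration series of compound or to vehicle for 3 h, then to Biotin-Ahx-Ub-VS at 0.5 µM final for 1 h. Labelled deubiquitinases were enriched on NeutrAvidin, digested with LysC and trypsin, and analysed by diaPASEF LC-MS/MS. Ratios are given on a log2 scale from Spectronaut label-free protein quantities normalised to the global median.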

Sequence of EIF3F (O00303 whole entry): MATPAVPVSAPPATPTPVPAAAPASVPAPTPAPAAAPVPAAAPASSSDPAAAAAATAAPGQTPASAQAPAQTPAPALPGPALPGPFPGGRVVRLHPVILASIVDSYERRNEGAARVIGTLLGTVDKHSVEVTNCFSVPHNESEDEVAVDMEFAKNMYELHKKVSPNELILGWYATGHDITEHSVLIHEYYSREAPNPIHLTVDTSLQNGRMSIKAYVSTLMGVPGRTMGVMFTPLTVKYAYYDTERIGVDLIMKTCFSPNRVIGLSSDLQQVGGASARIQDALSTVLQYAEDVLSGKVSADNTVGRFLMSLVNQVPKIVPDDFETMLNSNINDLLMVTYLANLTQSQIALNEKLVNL
Sequence of ATXN3 (P54252 whole entry): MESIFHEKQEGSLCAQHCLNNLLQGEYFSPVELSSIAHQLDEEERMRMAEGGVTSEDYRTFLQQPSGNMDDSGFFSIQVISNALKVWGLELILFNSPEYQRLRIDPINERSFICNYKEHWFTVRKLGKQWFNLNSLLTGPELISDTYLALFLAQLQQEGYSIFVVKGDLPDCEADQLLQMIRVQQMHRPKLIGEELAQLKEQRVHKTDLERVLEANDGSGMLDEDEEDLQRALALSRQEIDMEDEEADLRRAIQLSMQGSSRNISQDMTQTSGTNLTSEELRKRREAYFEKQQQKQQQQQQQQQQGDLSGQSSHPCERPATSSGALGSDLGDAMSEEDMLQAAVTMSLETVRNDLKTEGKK
Sequence of OTUB1 (Q96FW1 whole entry): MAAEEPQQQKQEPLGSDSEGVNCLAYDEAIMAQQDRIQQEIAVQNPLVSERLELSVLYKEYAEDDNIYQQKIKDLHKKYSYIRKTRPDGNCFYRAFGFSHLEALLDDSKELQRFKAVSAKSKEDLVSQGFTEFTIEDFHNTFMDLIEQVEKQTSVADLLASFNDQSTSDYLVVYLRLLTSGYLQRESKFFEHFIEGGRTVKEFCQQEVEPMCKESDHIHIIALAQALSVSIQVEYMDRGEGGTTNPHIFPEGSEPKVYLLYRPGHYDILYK
Sequence of EIF3H (O15372 whole entry): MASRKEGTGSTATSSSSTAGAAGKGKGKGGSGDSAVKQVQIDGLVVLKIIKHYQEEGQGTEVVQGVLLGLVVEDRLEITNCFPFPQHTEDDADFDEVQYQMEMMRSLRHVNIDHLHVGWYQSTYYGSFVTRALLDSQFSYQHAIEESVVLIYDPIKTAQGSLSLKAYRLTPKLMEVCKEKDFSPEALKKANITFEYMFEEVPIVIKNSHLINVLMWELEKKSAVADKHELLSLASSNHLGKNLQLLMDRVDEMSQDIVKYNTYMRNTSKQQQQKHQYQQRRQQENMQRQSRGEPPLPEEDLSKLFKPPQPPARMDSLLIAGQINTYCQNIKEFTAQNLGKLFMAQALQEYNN

For `O=C(CCl)Nc1cc2c(cc1Cl)OCCO2`, the “log2 ratio of Biotin-Ahx-Ub-VS probe labelling” value (from here on “log2 ratio”) was -0.314 in assay [1]; 0.00781 in [2]; -3.65 (active) in assay [3]; -0.138 in assay [4]; 0.0273 in [5]; 0.123 in [6]. Moreover, the “log2 ratio” value in assay [7] is 0.157; in assay [8], -0.327; in assay [9] it was -0.173.
Take `O=C(CCl)NC1CCCc2ccccc21` (stereo not drawn): the “log2 ratio” value in [10] (compound concentration: 0.78uM) is -0.0722; in assay [10] (compound concentration: 1.56uM), -0.0473; in assay [10] (compound concentration: 3.13uM), -0.124; in assay [10] (compound concentration: 6.25uM), -0.102; in assay [10] (compound concentration: 12.5uM), -0.214; in assay [10] (compound concentration: 25uM), -0.157. The entries for the “log2 ratio” value in assay [10] (compound concentration: 50uM), in assay [10] (compound concentration: 100uM) and in assay [10] (compound concentration: 200uM) were -0.0382, -0.104 and -0.148, respectively.
